The values below come from PubChem BioAssay (Tox21).

Assay [1] can be described thus: qHTS assay to identify small molecule agonists of the estrogen receptor alpha (ER-alpha) signaling pathway in the presence of an antagonist - cell viability counter screen (AID 1259386). Further: nearly all actives have a fitted effect of over 30% in size. Further: potency means the concentration at half of the fitted maximal effect. On activity change, negative = cytotoxicity: series mostly up to about 92 µM. The procedure, abridged:
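Compounds tested at 15 concentrations for 22 h at 37C alongside 10.0nM (final) ICI-182,780 antagonist, in VM7Luc4E2 cells grown in phenol red-free, charcoal-stripped medium. Viability read by CellTiter-Fluor fluorescence after 1 h reagent incubation.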

Assay [2] has as its target Progesterone receptor (Homo sapiens) (UniProt P06401). Description: qHTS assay to identify small molecule agonists of the progesterone receptor (PR) signaling pathway (AID 1346784; calls by dose curve; further: nearly all actives have a fitted effect of over 30% in size). The procedure, abridged: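 Seed PR-UAS-bla HEK 293T cells (2% charcoal-stripped FBS), incubate 6 hr at 37C; add compounds in DMSO, 16 hr at 37C; add LiveBLAzer B/G substrate, 2 hr RT; read fluorescence intensity.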

Assay [3] shares this target. Description: qHTS assay to identify small molecule antagonists of the progesterone receptor (PR) signaling pathway (AID 1346795; active means well fitted inhibition curve with a large enough effect in the signal ratio in the repeat runs, not every such curve was filed as active; the % refers to the signal ratio; further: potency means the concentration at half of the fitted maximal effect). The procedure, abridged: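 Screening used a GripTite HEK293T line with PR-responsive UAS-beta-lactamase. Cells were challenged with compound in the presence of 1 nM R5020 final for 16 hr at 37C; B/G FRET substrate, 2 hr room temperature, fluorescence.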

A short description of assay [4]: qHTS assay to identify small molecule antagonists of the progesterone receptor (PR) signaling pathway - cell viability counter screen (AID 1346798). Further: nearly all actives have a fitted effect of over 50% in size. Further: potency means the concentration at half of the fitted maximal effect. On activity change, negative = cytotoxicity: series mostly up to about 92 µM. The procedure, abridged:
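Measures cytotoxicity in parallel with the PR antagonist reporter read: HEK293T PR-UAS-bla cells get compound and R5020 for 16 hr, and remaining viable cells are quantified by CellTiter-Glo luminescence.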

Assay [5] in a line: qHTS assay to identify small molecule agonists of the progesterone receptor (PR) signaling pathway - cell viability counter screen (AID 1346799; calls by dose curve; further: nearly all actives have a fitted effect of over 45% in size; further: potency means the concentration at half of the fitted maximal effect). The procedure, abridged:
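Using the same plates as the PR reporter screen, HEK293T PR-UAS-bla cells received compounds for 16 hr at 37C and were then lysed with CellTiter-Glo; luminescence was read 30 min later at room temperature.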

A short description of assay [6]: qHTS assay to identify small molecule antagonists of the TGF-beta/Smad signaling pathway - cell viability counter screen (AID 1346824). Further: nearly all actives have a fitted effect of over 50% in size. The procedure, abridged:
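SBE-bla HEK 293T cells were plated overnight at 37 C, then given compounds in DMSO plus TGF-beta1 (added as 0.25 ng/mL solution) for 5 hr. After the bla read, CellTiter-Glo was added to the same wells and luminescence read after 30 min at room temperature.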

Assay [7] can be described thus: qHTS assay to identify small molecule agonists of the TGF-beta/Smad signaling pathway - cell viability counter screen (AID 1346829). Further: top concentration of the series differs between compounds; nearly all actives have a fitted effect of over 45% in size. The procedure, abridged:
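Luminescence from CellTiter-Glo, read after a 30 min room-temperature incubation, gives cell viability of SBE-bla HEK 293T cells treated 5 hr with compounds at 37 C.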

Assay [8] is described as follows: qHTS assay to identify small molecule agonists of the TGF-beta/Smad signaling pathway (AID 1346859; active means well fitted activation curve with a large enough effect in the signal ratio in the repeat runs, not every such curve was filed as active; the % refers to the signal ratio; further: series mostly up to about 77 µM). The procedure, abridged: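 Beta-lactamase reporter activity downstream of Smad binding elements was measured in stably transfected HEK 293T cells; compounds were incubated for 5 hr, substrate for 2 hr at room temperature.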
For assay [9], the target named is Thyrotropin receptor (Homo sapiens) (UniProt P16473). The assay is described as follows: qHTS assay to identify small molecule antagonists of the thyroid stimulating hormone receptor (TSHR) signaling pathway (AID 1259385; calls by dose curve; further: nearly all actives have a fitted effect of over 20% in size). The procedure, abridged: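 TSHR-HEK293 cells were plated and held 18 h at 37C/5% CO2, then given compound plus Ro20-1724 and stimulated with TSH at 1.5 ng/mL final. After 30 min at room temperature, cAMP was detected with cAMP-d2/anti-cAMP-cryptate (1 h) by fluorescence.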

For assay [10], the target named is Thyrotropin-releasing hormone receptor (Homo sapiens) (UniProt P34981). Description: qHTS assay to identify small molecule antagonists of the thyrotropin-releasing hormone receptor (TRHR) signaling pathway (AID 1346877; active means well fitted inhibition curve with a large enough effect in the repeat runs, not every such curve was filed as active; further: series mostly up to about 51 µM). The procedure, abridged: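 Antagonist mode: after a 5 min room-temperature compound exposure, cells were stimulated with 1 nM (final) TRH. Dye-loaded TRHR-HEK293 cells were used, and calcium-dependent fluorescence was followed for 3 min, with 15-point titrations run in triplicate.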

Molecules are shown by their SMILES. A number with no mark means an inactive call. Results filed as inconclusive are left out. Activity calls are given as the source filed them. Unless noted, the call rests on the fitted dose curve; in most records, active means well fitted curve in the direction sought with a large enough effect in the repeat runs; inconclusive means weak or mixed curves; inactive means no such curve, though single readings can be large; an effect the other way counts as inactive or inconclusive.
On the % scale 0 is the no-effect control and ±100 the full control effect.

Sequence of Progesterone receptor (Homo sapiens) (P06401 whole entry, looked up): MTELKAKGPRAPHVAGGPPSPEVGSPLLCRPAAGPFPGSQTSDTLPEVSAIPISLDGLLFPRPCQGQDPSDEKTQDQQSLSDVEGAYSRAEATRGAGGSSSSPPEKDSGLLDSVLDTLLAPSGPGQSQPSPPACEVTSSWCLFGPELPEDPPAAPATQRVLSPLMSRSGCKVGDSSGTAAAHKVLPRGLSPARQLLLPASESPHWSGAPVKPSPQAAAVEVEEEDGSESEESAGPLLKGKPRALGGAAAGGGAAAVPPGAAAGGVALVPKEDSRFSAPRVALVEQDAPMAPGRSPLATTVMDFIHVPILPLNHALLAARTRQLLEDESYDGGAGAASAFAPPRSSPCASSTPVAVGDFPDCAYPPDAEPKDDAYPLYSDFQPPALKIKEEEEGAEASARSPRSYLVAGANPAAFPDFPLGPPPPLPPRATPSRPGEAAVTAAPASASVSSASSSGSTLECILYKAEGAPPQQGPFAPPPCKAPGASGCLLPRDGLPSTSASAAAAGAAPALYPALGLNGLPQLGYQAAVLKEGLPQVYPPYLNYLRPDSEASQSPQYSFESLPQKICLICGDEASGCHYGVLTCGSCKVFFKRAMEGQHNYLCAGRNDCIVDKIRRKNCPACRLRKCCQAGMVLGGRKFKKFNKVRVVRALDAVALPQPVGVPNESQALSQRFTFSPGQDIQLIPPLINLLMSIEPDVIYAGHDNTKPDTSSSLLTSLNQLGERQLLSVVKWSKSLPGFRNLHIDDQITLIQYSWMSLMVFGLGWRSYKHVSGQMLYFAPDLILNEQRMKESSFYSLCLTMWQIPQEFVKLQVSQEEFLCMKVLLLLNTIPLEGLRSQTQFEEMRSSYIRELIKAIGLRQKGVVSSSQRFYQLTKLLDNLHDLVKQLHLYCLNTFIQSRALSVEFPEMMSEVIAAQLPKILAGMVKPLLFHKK
Sequence of Thyrotropin-releasing hormone receptor (Homo sapiens) (P34981 whole entry, looked up): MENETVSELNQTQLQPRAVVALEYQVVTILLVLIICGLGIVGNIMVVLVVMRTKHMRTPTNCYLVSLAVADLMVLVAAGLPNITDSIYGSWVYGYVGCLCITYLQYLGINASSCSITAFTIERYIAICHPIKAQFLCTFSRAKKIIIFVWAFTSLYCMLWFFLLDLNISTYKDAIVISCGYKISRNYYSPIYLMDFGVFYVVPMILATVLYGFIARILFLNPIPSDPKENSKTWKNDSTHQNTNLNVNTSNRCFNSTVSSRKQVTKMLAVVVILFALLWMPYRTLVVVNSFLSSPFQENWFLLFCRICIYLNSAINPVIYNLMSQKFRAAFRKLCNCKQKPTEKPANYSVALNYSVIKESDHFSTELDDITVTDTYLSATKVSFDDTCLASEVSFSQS
Sequence of Thyrotropin receptor (Homo sapiens) (P16473 whole entry, looked up): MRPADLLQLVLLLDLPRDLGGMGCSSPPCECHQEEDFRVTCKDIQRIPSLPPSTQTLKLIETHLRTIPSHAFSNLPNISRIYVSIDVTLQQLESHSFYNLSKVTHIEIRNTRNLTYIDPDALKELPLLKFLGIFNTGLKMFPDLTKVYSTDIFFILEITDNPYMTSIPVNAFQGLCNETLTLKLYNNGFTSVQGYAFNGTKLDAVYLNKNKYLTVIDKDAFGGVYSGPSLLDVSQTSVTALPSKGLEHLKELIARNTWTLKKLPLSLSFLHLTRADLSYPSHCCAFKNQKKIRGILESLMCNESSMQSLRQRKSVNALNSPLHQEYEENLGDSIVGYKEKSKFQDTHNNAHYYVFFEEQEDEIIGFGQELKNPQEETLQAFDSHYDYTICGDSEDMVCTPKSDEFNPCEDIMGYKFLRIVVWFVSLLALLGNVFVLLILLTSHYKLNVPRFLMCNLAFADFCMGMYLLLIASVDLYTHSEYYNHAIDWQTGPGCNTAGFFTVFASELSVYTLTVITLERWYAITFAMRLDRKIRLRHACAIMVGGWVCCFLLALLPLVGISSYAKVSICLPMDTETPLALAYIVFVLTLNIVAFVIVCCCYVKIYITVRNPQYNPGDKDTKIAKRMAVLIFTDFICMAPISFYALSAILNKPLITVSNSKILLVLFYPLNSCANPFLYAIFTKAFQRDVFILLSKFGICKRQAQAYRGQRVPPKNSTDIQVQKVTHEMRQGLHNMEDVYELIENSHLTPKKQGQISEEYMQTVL

`CCc1cccc(N(C)C(N)=Nc2cccc3ccccc23)c1`: the Potency entry in assay [1], in [2], in [3], in [4] and in assay [5] was “inactive” each time. The outcome in [6], in assay [7] and in assay [8] was inactive.
As to `CN(C)C(=O)Nc1ccc(Oc2ccc(Cl)cc2)cc1`, the Potency entry in assay [9] and in assay [2] was “inactive” each time. In assay [3], the Potency was 34.4 µM (active). The compound was classed as inactive in assay [6], in assay [7] and in assay [8].
Turning to `CN(C(=O)C(Cl)Cl)c1ccc(OC(=O)c2ccco2)cc1`, the Potency result in assay [1], in assay [2], in assay [3], in assay [4] and in [5] was “inactive” in each case. The result in assay [6], in [7], in [8] and in [10] was inactive.
With `C=CC(=O)NCOCC(C)C`, the Potency result in assay [1], in [2], in assay [3], in assay [4] and in [5] was “inactive” in each case. The compound was classed as inactive in [6], in [7], in assay [8] and in [10].
Turning to `CC1CN(c2cc3c(cc2F)c(=O)c(C(=O)O)cn3-c2ccc(F)cc2F)CCN1` (configuration not stated), the activity change, negative = cytotoxicity is -5.19% [at 8.39 µM] in [1], 0.324% [at 8.39 µM] in assay [4], -0.292% [at 8.39 µM] in assay [5] and 5.65% [at 6.97 µM] in assay [7]. Besides, the activation in assay [2] was -0.275% [at 8.39 µM]; in assay [8], -2.82% [at 6.97 µM]. Moreover, the activity change, negative = inhibition in [3] was 4.51% [at 8.39 µM]. Also, the viability change, negative = cytotoxic in assay [6] was -5.24% [at 6.97 µM]. In addition, the activity, negative = inhibition in assay [10] is 2.02% [at 4.65 µM].
As to `C/C=C(\C)C(=O)OCCC(C)CCC=C(C)C` (configuration not stated), the Potency result in [1], in assay [2], in [3], in assay [4] and in assay [5] was “inactive” throughout. The outcome in assay [6] and in assay [7] was inactive.
Take `O=[N+]([O-])c1cccc(S(=O)(=O)NCCNS(=O)(=O)c2cccc([N+](=O)[O-])c2)c1`: the Potency entry in [1], in assay [2], in assay [3], in assay [4] and in assay [5] was “inactive” in each case. Further, the outcome in assay [6], in assay [7], in assay [8] and in [10] was inactive.
`CC1C2CC(CC2C2CCCC(O)C2)C1(C)C` (configuration not stated): the Potency result in assay [9], in assay [1] and in assay [5] was “inactive” in each case. Besides, the outcome in assay [6], in assay [7], in assay [8] and in assay [10] was inactive.
On to `OC/C(Br)=C(\Br)CO`, for which the Potency entry in assay [1], in assay [2], in assay [3], in [4] and in [5] was “inactive” in each case. The result in [6], in assay [7], in [8] and in assay [10] was inactive.
With `CCOC(=N)CC(=O)OCC`, the Potency result in assay [9] and in assay [1] was “inactive” in each case. The Potency in [4] is 17.2 µM (active). The call in assay [7], in [8] and in [10] was inactive.
Regarding `CC1CC(=O)NN=C1c1ccc(NCC(C)(C)NCC(O)COc2cc(Cl)ccc2C#N)cc1` (configuration not stated), the Potency entry in [9], in assay [2], in assay [3], in [4] and in assay [5] was “inactive” in each case. The outcome in assay [6], in [7], in assay [8] and in assay [10] was inactive.
As to `CCCCC(CC)COC(=O)COc1ccc(Cl)cc1C` (configuration not stated), the Potency entry in assay [1], in assay [2], in assay [3], in assay [4] and in [5] was “inactive” throughout. The call in assay [6], in assay [7] and in assay [8] was inactive.
For `CO/N=C1\CN(c2nc3c(cc2F)c(=O)c(C(=O)O)cn3C2CC2)CC1CN` (configuration not stated), the Potency entry in assay [9], in [4] and in assay [5] was “inactive” in each case. Further, the compound was classed as inactive in [6], in assay [7] and in [8].
On to `CCOc1cc(N)c(Cl)cc1C(=O)NCC1CN(Cc2ccc(F)cc2)CCO1` (configuration not stated), for which the Potency entry in assay [9], in [2], in [4] and in assay [5] was “inactive” each time. For the same compound, the compound was called inactive in assay [6], in assay [7] and in assay [8].
As for `COc1cc2c(cc1OC)-c1cc(=Nc3c(C)cc(C)cc3C)n(C)c(=O)n1CC2`, the Potency result in [1] and in assay [2] was “inactive” in each case. Moreover, in [3], the Potency was 26.6 µM (active). Further, the compound was classed as inactive in assay [6], in assay [7], in assay [8] and in [10].
`CC[C@@H]([C@H](C)O)n1ncn(-c2ccc(N3CCN(c4ccc(OC[C@@H]5CO[C@@](Cn6cncn6)(c6ccc(F)cc6F)C5)cc4)CC3)cc2)c1=O`: the Potency entry in [1] and in assay [2] was “inactive” in each case. Besides, the Potency in assay [4] and in assay [5] was 16.8 µM (active) each time. Also, the result in [8] was inactive.
On to `C=C(C)C(=O)OCCOC(=O)CC(C)=O`, for which the Potency result in [1], in assay [2], in assay [4] and in assay [5] was “inactive” each time. The outcome in assay [6], in [7] and in [8] was inactive.
As to `O=C(Nc1ccccc1)Nc1ccccc1`, the Potency result in assay [1], in [2], in [4] and in assay [5] was “inactive” in each case. Besides, the outcome in [6], in [7], in assay [8] and in assay [10] was inactive.
Consider `Cc1cc(O)c(C(C)C)cc1Cl`, for which the Potency result in assay [1], in assay [2], in [3], in [4] and in [5] was “inactive” each time. For the same compound, the outcome in [7], in assay [8] and in [10] was inactive.
Consider `O=C(CS)OCCOC(=O)CS`, for which the Potency entry in assay [1], in assay [2], in assay [3] and in assay [5] was “inactive” in each case. The call in assay [6], in [7] and in [10] was inactive.
Regarding `Cc1oc(C)c(C(=O)Nc2ccccc2)c1C`, the Potency entry in assay [1], in assay [2], in assay [4] and in [5] was “inactive” throughout. Also, the outcome in assay [8] and in assay [10] was inactive.
`Oc1ccc(Nc2ccccc2)cc1`: the Potency entry in assay [1], in assay [2] and in [4] was “inactive” throughout. Moreover, the Potency in assay [3] was 27.3 µM (active). Also, the compound was classed as inactive in [7], in [8] and in assay [10].
`CCOC(=O)C(C)Oc1ccc(Oc2nc3ccc(Cl)cc3o2)cc1` (configuration not stated): the Potency entry in [1], in [2], in assay [4] and in [5] was “inactive” throughout. Also, the compound was called inactive in [6], in assay [7], in assay [8] and in assay [10].
Consider `CCOC(=O)[C@@H](C)Oc1ccc(Oc2nc3ccc(Cl)cc3o2)cc1`, for which the Potency result in assay [1], in [2] and in [4] was “inactive” each time. Also, the result in assay [6] and in [7] was inactive.
As to `CCCCCCOC(=O)CCCCCCCC(=O)OCCCCCC`, the Potency entry in [1], in assay [2], in [3], in [4] and in assay [5] was “inactive” throughout. The result in assay [7], in assay [8] and in [10] was inactive.
Regarding `CCc1nn(CCCN2CCN(c3cccc(Cl)c3)CC2)c(=O)n1CCOc1ccccc1`, the Potency in [1] was 29.8 µM (active); in assay [3], 26.6 µM (active). In addition, the Potency result in [2] is “inactive”. Moreover, the compound was called inactive in [6], in assay [7], in assay [8] and in assay [10].
